# SMN2 splice up: increases expression of the SMN2 splice variant; 2.8% of 210,000 active; HEK293 SMN2-luciferase splicing reporter, luminescence, 30-36 h; Potency, µM (doses to about 46.1 µM), hits mostly activators; AID 1458; also: nearly all actives have a fitted effect of over 55% in size
#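 HEK293 cells carry an SMN2 […]–luciferase reporter in which exon 7 inclusion puts luciferase in frame. Cells were plated 10-12 h before compound addition, then incubated 30-36 h at 37C. ONE-Glo luminescence was read; sodium butyrate at 4.5 mM final served as control.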
# FLuc modulator: inhibits or activates purified firefly luciferase, miR-21 counter-screen; P08659; 6.9% of 360,000 active; Potency, µM (highest dose often 57.5 µM), most hits filed as inhibitors; purified FLuc, Km substrates, luminescence inhibition; AID 588342; also: nearly all actives have a fitted effect of over 55% in size
# Target sequence (P08659 whole entry, looked up): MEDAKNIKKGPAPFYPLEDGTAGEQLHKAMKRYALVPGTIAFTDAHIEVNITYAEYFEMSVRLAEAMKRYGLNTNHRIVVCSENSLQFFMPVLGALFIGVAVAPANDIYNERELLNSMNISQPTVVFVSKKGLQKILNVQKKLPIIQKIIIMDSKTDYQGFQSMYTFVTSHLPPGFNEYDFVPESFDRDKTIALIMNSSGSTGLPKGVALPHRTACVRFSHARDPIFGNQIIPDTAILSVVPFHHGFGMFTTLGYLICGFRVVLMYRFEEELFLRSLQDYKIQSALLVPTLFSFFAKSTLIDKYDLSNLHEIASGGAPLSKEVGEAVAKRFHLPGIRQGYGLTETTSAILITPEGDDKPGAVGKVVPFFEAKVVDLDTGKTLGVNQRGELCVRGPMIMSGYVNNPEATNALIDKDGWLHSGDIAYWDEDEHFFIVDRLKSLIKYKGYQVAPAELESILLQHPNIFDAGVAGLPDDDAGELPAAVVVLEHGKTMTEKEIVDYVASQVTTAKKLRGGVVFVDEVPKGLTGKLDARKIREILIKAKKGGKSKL
#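 Biochemical qHTS of compounds, final roughly 60 µM downward over six points, against 10 nM purified firefly luciferase using Km concentrations of substrates (10 uM D-luciferin, 10 uM ATP) in Tris acetate pH 7.5 buffer; luminescence output.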
# ELG1 genotox: inducers of genotoxicity in HEK293T ELG1-luciferase cells. HEK293T ELG1-luciferase reporter, luminescence, 16 h. Potency, µM (titrated, usually from 46 µM), most hits filed as activators. 1.3% of 330,000 active. AID 504466; also: nearly all actives have a fitted effect of over 60% in size
#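 Step 1: seed 2,000 HEK293T ELG1-luciferase cells per well. Step 2: add compound or DMSO, incubate 16 hr at 37 °C. Step 3: ONE-Glo, 30 min at room temperature, read luminescence.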
# Luc counter: blocks Kinase-Glo luciferase, a counter-screen artifact | Q27757 | Kinase-Glo luciferase, ATP luminescence, 8 min | Potency, µM (titrated, usually from 38.3 µM), actives largely listed as inhibitors | 0.28% of 200,000 active; also: nearly all actives have a fitted effect of over 60% in size
#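 Substrate mix (final 50 mM imidazole pH 7.2, 50 mM KCl, 7 mM MgCl2, 10 uM ATP, 0.01% Tween 20, 0.05% BSA) plus pin-tool compound, then Kinase-Glo detection mix; 8 min ambient, luminescence read.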
# Rab9 prom act: activators of Rab9 promoter; Huh7 Rab9 promoter-luciferase reporter, luminescence, 24 h; Potency, µM (highest dose often 9.22 µM), usual class: activators; 2.8% of 320,000 active; AID 485297; also: nearly all actives have a fitted effect of over 60% in size
#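 Cell-based reporter: Huh7 stable for Rab9 promoter-driven luciferase, plated in reduced-serum medium with 10% FBS at 1500 cells/well, compound-treated 24 h at 37 °C, luminescence read after 10 min reagent.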
# NPC1 promoter act: activates the NPC1 promoter; Huh7 NPC1 promoter luciferase reporter, 24 h; Potency, µM (doses to about 9.22 µM), hits mostly activators; 2.4% of 320,000 active; also: nearly all actives have a fitted effect of over 60% in size
#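 Stable NPC1-promoter luciferase Huh7 line; cpd (DMSO) 24 h, 37 °C, 5% CO2; Amplite luciferase reagent 10 min RT; luminescence readout. qHTS format.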
# Numbers stand for hits; – = inactive; ? = inconclusive; · = no result given; [ ] = another dose, or the depositor's remark. Rows were chosen to be rich in hits. Some 7.5% of all compounds tested hit in one or more screens of this group. Calls follow the shape of the dose curve; as a rule, active = well fitted curve in the direction sought with a large enough effect; inconclusive = small, poorly fitted or top-dose-only effect, or another doubt; inactive = no such curve, though single readings can be large; an effect the other way counts as inactive or inconclusive.
SMILES,SMN2 splice up,FLuc modulator,ELG1 genotox,Luc counter,Rab9 prom act,NPC1 promoter act
O=c1[nH]c(SCc2c(Cl)c(Cl)c(Cl)c(Cl)c2Cl)nc(=S)[nH]1,–[9.22 µM],·,·,–[7.66 µM],·,·
C=CC[C@@H](CC(=O)N[C@H](CO)Cc1ccccc1)C(=O)N[C@@H](COC(=O)[C@@H](CC=C)CC(=O)OC(C)(C)C)Cc1ccccc1,·,·,–,·,·,·
CCCN(CC(=O)Nc1ccccc1C)C(=O)CCl,–,–,–,–,–,–
COCCN(C(=O)c1ccc(C)o1)c1c(N)n(CC(C)C)c(=O)[nH]c1=O,·,–,–,·,–,–
CCOC(=O)c1c(C)[nH]c(C)c1S(=O)(=O)NCc1ccc(OCC)cc1,·,–,–,·,–,–
CC(C)CSC1=NSC2=NC(=O)/C(=C\c3ccccc3)C(=N)N12,?,17µM,?,–,2.8µM,3.2µM
CN(c1nc(-c2ccc(Br)cc2)cs1)C1CCS(=O)(=O)C1 (stereo not drawn),–,24µM,–,–,?,?
CC(C)Oc1ccc(C(=O)NCC(c2ccc(N(C)C)cc2)N2CCCC2)cc1 (stereo not drawn),·,–,·,·,·,·
CC(C)NC(=S)NCc1cccs1,·,–,–,·,–,–
COC(=O)c1ccccc1NC(=O)CCC(=O)N1CC(C)Sc2ccccc21 (stereo not drawn),·,–,·,·,·,·
Cc1ccc2oc(/N=C(\N)NC(=O)C3CC3)nc2c1,·,0.85µM,?,·,0.45µM,0.63µM
CCc1ccc(NC(=S)NC(=O)CC(C)C)cc1,8.9µM,7.6µM,?,–,?,?
O=C(NCc1ccccc1)c1cccc(COc2ccc(Cl)cc2)c1,6.31µM,16.9µM,?,–,2.82µM,1.78µM
O=C(O)c1cccc(NC(=O)c2ccc(COc3ccc(Cl)cc3)cc2)c1,·,6.01µM,–,·,3.16µM,?
CN(C)c1ccc(/C=N/Nc2cccc(C(=O)O)c2)cc1,·,0.076µM,?,·,10µM,?
O=C(NCCOc1ccc(Cl)cc1)c1ccc2c(c1)OCCO2,·,8.5µM,?,·,3.5µM,3.2µM
c1ccc(C2=Nc3ccccc3OC2)cc1,–,3µM,–,–,3.5µM,?
COc1ccc(-n2nc(C(=O)NCC(=O)N3CCN(Cc4ccccc4)CC3)c3ccccc3c2=O)cc1,·,?,–,·,–,–
Oc1ccc(/C=N/Nc2ccccc2)cc1,–,–,–,–,–,–
Cc1ccc(C(=O)Nc2cc3nn(-c4ccccc4)nc3cc2Cl)c(C)c1,–,–,·,·,·,·
CCCc1cc(=O)oc2c(C)c(O[C@@H]3O[C@H](CO)[C@@H](O)[C@H](O)[C@H]3O)ccc12,·,–,–,·,–,–
O=C(NCC1CCCO1)C(c1ccc(F)cc1)N(C(=O)Cn1nnc(-c2ccc(F)cc2)n1)c1cccc(O)c1 (stereo not drawn),·,–,–,–,–,–
Cc1cc(C)n(-c2ccc(C(=O)Nc3nc4ccccc4s3)cc2)n1,–,2.69µM,?,–,?,2.51µM
O=[N+]([O-])c1ccc2nc(N3CCCC3)sc2c1,·,10.7µM,?,·,3.55µM,3.16µM
Nc1c(-c2cccc(Cl)c2)cnn1-c1ccccc1,·,17µM,–,·,?,?
SMILES,SMN2 splice up,FLuc modulator,ELG1 genotox,Luc counter,Rab9 prom act,NPC1 promoter act
O=C(Cc1ccccc1)Nc1ccc2c(c1)CCC2,·,?,–,–,?,?
COc1cc(/C=N/N2C(=O)CSC2=S)cc(Br)c1O,–,?,–,–,–,–
CC(OC(=O)c1cc2c(s1)CCCCC2)C(=O)NC(N)=O (stereo not drawn),–,24µM,–,–,–,–
CCc1cc(C(=O)NNC(=S)Nc2cccc(C)c2)cs1,14µM,3.4µM,–,–,3.2µM,3.5µM
COc1ccc(S(=O)(=O)Nc2ccc3c(c2)n(C)c(=O)n3C)cc1OC,·,–,?,·,–,–
COc1ccc(C2c3c(oc4cc(C)cc(C)c4c3=O)C(=O)N2Cc2ccco2)cc1OC (stereo not drawn),–,–,·,·,·,·
CCc1ccccc1Nc1cc(C(=O)NC2CCC(C)CC2)c2ccccc2n1 (stereo not drawn),–,–,·,·,·,·
O=C(c1ccccc1)c1c[nH]c2cc3c(cc2c1=O)OCO3,–,–,–,–,–,–
COc1ccc(-n2nc(C(=O)NCC(=O)N(C)Cc3ccccc3)c3ccccc3c2=O)cc1,·,16.9µM,–,·,–,–
Cc1ccc(S(=O)(=O)N2CCOCC2)cc1NC(=O)COC(=O)CNC(=O)c1ccc(Cl)cc1Cl,·,–,–,·,–,–
CN(C(=O)c1ccccc1C(=O)OCC(=O)c1ccccc1)c1ccccc1,·,?,–,·,–,–
Cc1cc(C(F)(F)F)c2c(N)c(C(=O)Nc3cc(C)on3)sc2n1,–,?,?,–,3.55µM,?
CCOC(=O)Cc1csc(NS(=O)(=O)c2ccc(OC)cc2)n1,–,–,–,–,–,–

# Assay outcomes deposited in PubChem by National Center for Advancing Translational Sciences (NCATS).
